Results filed as inconclusive are left out. Activity calls are given as the source filed them. Unless noted, the call rests on the fitted dose curve; in most records, active means well fitted curve in the direction sought with a large enough effect in the repeat runs; inconclusive means weak or mixed curves; inactive means no such curve, though single readings can be large; an effect the other way counts as inactive or inconclusive.
Legend:
[1] = target: Estrogen receptor beta (Homo sapiens) (UniProt Q92731); assay: qHTS assay to identify small molecule agonists of the estrogen receptor beta (ER-beta) signaling pathway (AID 1259377; active means well fitted activation curve with a large enough effect in the signal ratio in the repeat runs, not every such curve was filed as active; the % refers to the signal ratio)
Method in brief: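 ER-beta-UAS-bla HEK293T cells in medium with 2% charcoal-stripped FBS were exposed to compounds for 16 h at 37C. Beta-lactamase reporter activity was read as fluorescence after 2 h with LiveBLAzer B/G FRET substrate at room temperature.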

[2] = target: Estrogen receptor beta (Homo sapiens) (UniProt Q92731); assay: qHTS assay to identify small molecule antagonists of the estrogen receptor beta (ER-beta) signaling pathway (AID 1259378; active means well fitted inhibition curve with a large enough effect in the signal ratio in the repeat runs, not every such curve was filed as active; the % refers to the signal ratio)
Method in brief: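 ER-beta-UAS-bla HEK293T cells in 2% charcoal-stripped FBS medium treated with compound plus 1nM final 17-beta-estradiol for 16 hr at 37C. Beta-lactamase reporter read by FRET substrate fluorescence after 2 hours at room temperature.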

[3] = qHTS assay to identify small molecule agonists of the androgen receptor (AR) signaling pathway in the presence of an antagonist - cell viability counter screen (AID 1259379); further: series mostly up to about 92 µM; nearly all actives have a fitted effect of over 25% in size
Method in brief: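 MDA-kb2 human breast carcinoma cells (stable MMTV-luciferase, AR/GR responsive) were seeded 3,000 cells/well, pre-incubated 5 hr at 37C without CO2, then given 3.0uM nilutamide and compounds at 15 concentrations for 16 hr. Viability was read by CellTiter-Fluor fluorescence.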

[4] = qHTS assay to identify small molecule agonists of the estrogen receptor beta (ER-beta) signaling pathway - cell viability counter screen (AID 1259380); further: nearly all actives have a fitted effect of over 30% in size
Method in brief: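 ER-beta-UAS-bla HEK293T cells in medium with 2% charcoal-stripped FBS were preincubated 6 hr at 37C, dosed with compound in DMSO for 16 hr, then after the bla read, CellTiter-Glo was added for 30 min at room temperature; luminescence recorded.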

[5] = qHTS assay to identify small molecule antagonists of the estrogen receptor beta (ER-beta) signaling pathway - cell viability counter screen (AID 1259382); further: series mostly up to about 92 µM; nearly all actives have a fitted effect of over 55% in size
Method in brief: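 ER-beta-UAS-bla HEK293T cells (2,000/well, 2% charcoal-stripped FBS) were pre-incubated 6 hr at 37C, then given compound plus 1nM final 17-beta-estradiol for 16 hr. Viability was read in the same wells by CellTiter-Glo luminescence after 30 min at room temperature.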

[6] = target: Estrogen receptor (Homo sapiens) (UniProt P03372); assay: qHTS assay to identify small molecule agonists of the estrogen receptor alpha (ER-alpha) signaling pathway in the presence of an antagonist (AID 1259383; calls by dose curve; further: top concentration of the series differs between compounds; nearly all actives have a fitted effect of over 15% in size)
Method in brief: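 VM7Luc4E2 cells (endogenous full-length ER-alpha, 4×ERE-luciferase) were precultured 5 days in phenol red-free medium with 10% charcoal-stripped FBS, given 10.0nM ICI-182,780 (final), then treated with compounds at 15 concentrations for 22hr at 37C; luminescence read with ONE-Glo.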

[7] = qHTS assay to identify small molecule agonists or antagonists of the thyroid stimulating hormone receptor (TSHR) signaling pathway - wild type cell line counter screen (AID 1259384; calls by dose curve)
Method in brief: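 Wild-type Hek293 cells, 800/well, 18 h at 37C, then compound with Ro20-1724 for 30 min RT. cAMP by HTRF (cAMP-d2/anti-cAMP cryptate), 1 h RT, fluorescence read. 15 concentrations, triplicates.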

[8] = target: Thyrotropin receptor (Homo sapiens) (UniProt P16473); assay: qHTS assay to identify small molecule antagonists of the thyroid stimulating hormone receptor (TSHR) signaling pathway (AID 1259385; calls by dose curve; further: nearly all actives have a fitted effect of over 20% in size)
Method in brief: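 TSHR-HEK293 cells (800/well) plated 18 h, then compounds with Ro20-1724 and TSH at 1.5 ng/mL final, 30 min at room temperature. cAMP quantified by HTRF (cAMP-d2/anti-cAMP-cryptate, 1 h); 15 concentrations in triplicate.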

[9] = qHTS assay to identify small molecule agonists of the estrogen receptor alpha (ER-alpha) signaling pathway in the presence of an antagonist - cell viability counter screen (AID 1259386);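 further: series mostly up to about 92 µM; cells exposed to compounds for 22 h at 37 °C before the viability read; nearly all actives have a fitted effect of over 30% in size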
Method in brief: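 VM7Luc4E2 cells (endogenous full-length ER-alpha, 4×ERE-luciferase) were held 5 days in phenol red-free medium with 10% charcoal-stripped FBS, plated, then given 10.0nM ICI-182,780 and compounds at 15 concentrations for 22hr at 37C; viability read by CellTiter-Fluor fluorescence.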

[10] = target: Progesterone receptor (Homo sapiens) (UniProt P06401); assay: qHTS assay to identify small molecule agonists of the progesterone receptor (PR) signaling pathway (AID 1346784; calls by dose curve; further: nearly all actives have a fitted effect of over 30% in size)
Method in brief: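 PR-UAS-bla HEK 293T cells (beta-lactamase reporter under UAS) in 2% charcoal-stripped FBS, dosed with 23 nL compound after 6 hr, incubated 16hr at 37C. LiveBLAzer B/G FRET substrate added, fluorescence read after 2 hours.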

[11] = target: Progesterone receptor (Homo sapiens) (UniProt P06401); assay: qHTS assay to identify small molecule antagonists of the progesterone receptor (PR) signaling pathway (AID 1346795; active means well fitted inhibition curve with a large enough effect in the signal ratio in the repeat runs, not every such curve was filed as active; the % refers to the signal ratio)
Method in brief: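 PR-UAS-bla HEK293T cells with beta-lactamase reporter under UAS control, in 2% charcoal-stripped FBS, treated with compounds plus 1 nM promegestone (R5020, final) for 16 hr at 37C. Read-out: FRET beta-lactamase substrate fluorescence after 2 hr at room temperature.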

[12] = qHTS assay to identify small molecule antagonists of the progesterone receptor (PR) signaling pathway - cell viability counter screen (AID 1346798); further: series mostly up to about 92 µM; nearly all actives have a fitted effect of over 50% in size
Method in brief: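 PR-UAS-bla HEK293T cells, 3,000/well in 2% charcoal-stripped FBS medium, dosed with compounds plus R5020 agonist and incubated 16 h at 37C. Viability then measured in the same wells by CellTiter-Glo luminescence after 30 min at RT.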

[13] = qHTS assay to identify small molecule agonists of the progesterone receptor (PR) signaling pathway - cell viability counter screen (AID 1346799; calls by dose curve; further: nearly all actives have a fitted effect of over 45% in size)
Method in brief: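 Counter screen in the PR-UAS-bla HEK293T wells (2% charcoal-stripped FBS, 16 h compound exposure at 37 C) after the bla read. CellTiter-Glo added, 30 min at room temperature, luminescence read as cell viability.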

[14] = qHTS assay to identify small molecule antagonists of the TGF-beta/Smad signaling pathway - cell viability counter screen (AID 1346824); further: nearly all actives have a fitted effect of over 50% in size
Method in brief: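 SBE-bla HEK 293T cells, incubated overnight, then compound plus 0.25 ng/mL TGF-beta1 (stock added) for 5 hr at 37 C. Viability was read in the same wells by CellTiter-Glo luminescence after 30 min at room temperature.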

[15] = target: Thyrotropin-releasing hormone receptor (Homo sapiens) (UniProt P34981); assay: qHTS assay to identify small molecule antagonists of the thyrotropin-releasing hormone receptor (TRHR) signaling pathway (AID 1346877; active means well fitted inhibition curve with a large enough effect in the repeat runs, not every such curve was filed as active; further: series mostly up to about 51 µM)
Method in brief: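 TRHR-expressing HEK293 cells were seeded, cultured 18 h at 37 °C, then loaded with calcium dye for 2 h. Compounds were pre-incubated 5 min at room temperature before 1 nM TRH (final) was added, and kinetic fluorescence was recorded for 3 min.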

[16] = target: Thyrotropin-releasing hormone receptor (Homo sapiens) (UniProt P34981); assay: qHTS assay to identify small molecule agonists of the thyrotropin-releasing hormone receptor (TRHR) signaling pathway (AID 1346891; calls by dose curve; further: series mostly up to about 58 µM)
Method in brief: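 HEK293 cells expressing TRHR plated 18 h at 37 C/5% CO2, calcium dye-loaded 2 h at 37 C, then compound added (agonist mode); kinetic calcium fluorescence read 3 min at 1 s intervals; 15 concentrations in triplicate.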

[17] = Human pregnane X receptor (PXR) small molecule agonists, qHTS cell viability counter screen (AID 1346977); further: nearly all actives have a fitted effect of over 50% in size
Method in brief: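 PXR-Luc HepG2 cells (2,000/well, 5% charcoal-stripped FBS) preincubated 5 hr, then exposed to compounds 24 hr at 37 C. Viability read in the same wells by CellTiter-Fluor fluorescence, reagent added at 23 hr, 1 hr incubation.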

[18] = qHTS assay to identify small molecule agonists of the TGF-beta/Smad signaling pathway (AID 1346859; active means well fitted activation curve with a large enough effect in the signal ratio in the repeat runs, not every such curve was filed as active; the % refers to the signal ratio; further: series mostly up to about 77 µM)
Method in brief: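 SBE-bla HEK293T cells plated overnight, then compound exposure for 5 h at 37 C. Beta-lactamase reporter read with LiveBLAzer B/G FRET substrate after 2 h at room temperature, fluorescence at 405 nm excitation, 460/530 nm emission.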

[19] = target: Androgen receptor (Homo sapiens) (UniProt P10275); assay: qHTS assay to identify small molecule agonists of the androgen receptor (AR) signaling pathway in the presence of an antagonist (AID 1259381; calls by dose curve; further: nearly all actives have a fitted effect of over 15% in size)
Method in brief: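 MDA-kb2 human breast carcinoma cells carrying an MMTV-luciferase reporter (AR- and GR-responsive) were treated with compounds at 15 concentrations plus 3.0uM final nilutamide for 16hr at 37C without CO2; luminescence was read after ONE-Glo addition.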

[20] = qHTS assay to identify small molecule agonists of the TGF-beta/Smad signaling pathway - cell viability counter screen (AID 1346829); further: top concentration of the series differs between compounds; nearly all actives have a fitted effect of over 45% in size
Method in brief: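 Luminescence from CellTiter-Glo, read after a 30 min room-temperature incubation, gives cell viability of SBE-bla HEK 293T cells treated 5 hr with compounds at 37 C.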

Measured: Potency

Sequence of Estrogen receptor (Homo sapiens) (P03372 whole entry, looked up): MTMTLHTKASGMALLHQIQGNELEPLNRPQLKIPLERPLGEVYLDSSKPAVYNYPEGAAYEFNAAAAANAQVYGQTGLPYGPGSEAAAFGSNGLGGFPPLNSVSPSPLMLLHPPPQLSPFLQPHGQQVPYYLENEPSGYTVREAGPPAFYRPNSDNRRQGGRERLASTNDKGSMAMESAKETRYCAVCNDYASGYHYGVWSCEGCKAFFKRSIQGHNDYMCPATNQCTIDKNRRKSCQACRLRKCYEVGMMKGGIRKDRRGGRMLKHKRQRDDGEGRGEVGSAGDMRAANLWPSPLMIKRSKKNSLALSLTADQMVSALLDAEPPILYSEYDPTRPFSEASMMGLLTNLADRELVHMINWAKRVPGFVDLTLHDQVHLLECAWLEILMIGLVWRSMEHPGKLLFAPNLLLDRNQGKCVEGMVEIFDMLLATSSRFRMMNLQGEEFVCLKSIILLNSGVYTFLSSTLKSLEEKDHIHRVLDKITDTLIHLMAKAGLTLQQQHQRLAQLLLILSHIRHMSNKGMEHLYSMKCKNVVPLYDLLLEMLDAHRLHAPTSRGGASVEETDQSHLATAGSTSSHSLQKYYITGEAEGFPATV
Sequence of Thyrotropin receptor (Homo sapiens) (P16473 whole entry, looked up): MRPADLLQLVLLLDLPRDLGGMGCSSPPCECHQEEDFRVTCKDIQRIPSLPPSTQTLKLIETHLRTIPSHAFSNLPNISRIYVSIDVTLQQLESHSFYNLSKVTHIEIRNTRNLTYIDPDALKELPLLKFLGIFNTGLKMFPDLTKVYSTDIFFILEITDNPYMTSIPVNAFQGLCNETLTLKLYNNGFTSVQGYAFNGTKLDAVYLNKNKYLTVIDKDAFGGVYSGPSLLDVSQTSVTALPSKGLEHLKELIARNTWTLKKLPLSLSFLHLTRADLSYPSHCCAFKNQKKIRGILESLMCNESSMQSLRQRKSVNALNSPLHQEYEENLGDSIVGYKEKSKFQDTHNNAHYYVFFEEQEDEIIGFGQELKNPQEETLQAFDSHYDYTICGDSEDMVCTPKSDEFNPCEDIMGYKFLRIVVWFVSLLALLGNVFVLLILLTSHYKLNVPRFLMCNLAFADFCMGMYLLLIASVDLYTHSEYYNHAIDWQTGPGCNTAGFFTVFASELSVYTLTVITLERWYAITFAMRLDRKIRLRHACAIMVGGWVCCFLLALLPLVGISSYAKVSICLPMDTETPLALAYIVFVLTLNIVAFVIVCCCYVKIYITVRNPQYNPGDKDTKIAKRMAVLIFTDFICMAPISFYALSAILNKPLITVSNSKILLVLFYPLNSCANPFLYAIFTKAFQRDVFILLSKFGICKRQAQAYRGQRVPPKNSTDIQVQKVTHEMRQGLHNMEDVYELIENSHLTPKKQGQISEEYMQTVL
Sequence of Estrogen receptor beta (Homo sapiens) (Q92731 whole entry, looked up): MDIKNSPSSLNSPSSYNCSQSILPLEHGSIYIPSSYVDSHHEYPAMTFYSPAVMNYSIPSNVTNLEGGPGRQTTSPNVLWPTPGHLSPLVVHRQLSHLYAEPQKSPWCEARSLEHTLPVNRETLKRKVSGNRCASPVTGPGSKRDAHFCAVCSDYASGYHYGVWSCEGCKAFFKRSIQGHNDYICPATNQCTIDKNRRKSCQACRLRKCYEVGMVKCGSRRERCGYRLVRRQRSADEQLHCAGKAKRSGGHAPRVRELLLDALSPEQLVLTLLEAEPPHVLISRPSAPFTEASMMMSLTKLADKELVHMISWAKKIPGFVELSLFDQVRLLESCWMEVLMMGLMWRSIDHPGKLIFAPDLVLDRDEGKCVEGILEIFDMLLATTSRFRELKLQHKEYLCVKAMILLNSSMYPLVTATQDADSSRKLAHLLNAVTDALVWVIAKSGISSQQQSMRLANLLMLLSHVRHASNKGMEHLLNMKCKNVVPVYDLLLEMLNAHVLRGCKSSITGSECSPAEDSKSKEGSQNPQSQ
Sequence of Androgen receptor (Homo sapiens) (P10275 whole entry, looked up): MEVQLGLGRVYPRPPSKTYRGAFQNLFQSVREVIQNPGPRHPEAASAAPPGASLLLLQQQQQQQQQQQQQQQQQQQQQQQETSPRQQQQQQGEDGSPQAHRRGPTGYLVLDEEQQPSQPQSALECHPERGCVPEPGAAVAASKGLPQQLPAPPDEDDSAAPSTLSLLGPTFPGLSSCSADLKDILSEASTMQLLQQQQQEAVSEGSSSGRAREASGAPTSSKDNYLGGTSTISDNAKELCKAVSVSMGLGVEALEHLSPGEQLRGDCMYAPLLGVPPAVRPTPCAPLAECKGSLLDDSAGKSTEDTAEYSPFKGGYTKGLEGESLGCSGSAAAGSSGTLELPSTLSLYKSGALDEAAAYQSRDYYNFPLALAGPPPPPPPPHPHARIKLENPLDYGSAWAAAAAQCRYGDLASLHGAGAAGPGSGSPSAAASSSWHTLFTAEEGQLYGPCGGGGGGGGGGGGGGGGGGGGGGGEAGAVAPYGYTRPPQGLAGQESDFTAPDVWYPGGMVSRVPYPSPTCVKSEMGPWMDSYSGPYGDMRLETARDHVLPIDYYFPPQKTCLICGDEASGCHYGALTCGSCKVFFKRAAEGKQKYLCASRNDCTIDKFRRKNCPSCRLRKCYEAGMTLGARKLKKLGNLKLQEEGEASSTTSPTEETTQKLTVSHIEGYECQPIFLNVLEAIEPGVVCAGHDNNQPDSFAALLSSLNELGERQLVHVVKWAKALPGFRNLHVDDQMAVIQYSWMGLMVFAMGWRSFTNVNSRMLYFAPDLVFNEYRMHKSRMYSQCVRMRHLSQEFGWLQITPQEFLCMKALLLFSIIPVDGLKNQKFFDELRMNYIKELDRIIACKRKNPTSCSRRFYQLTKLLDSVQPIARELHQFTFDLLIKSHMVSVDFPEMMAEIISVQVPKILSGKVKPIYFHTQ
Sequence of Progesterone receptor (Homo sapiens) (P06401 whole entry, looked up): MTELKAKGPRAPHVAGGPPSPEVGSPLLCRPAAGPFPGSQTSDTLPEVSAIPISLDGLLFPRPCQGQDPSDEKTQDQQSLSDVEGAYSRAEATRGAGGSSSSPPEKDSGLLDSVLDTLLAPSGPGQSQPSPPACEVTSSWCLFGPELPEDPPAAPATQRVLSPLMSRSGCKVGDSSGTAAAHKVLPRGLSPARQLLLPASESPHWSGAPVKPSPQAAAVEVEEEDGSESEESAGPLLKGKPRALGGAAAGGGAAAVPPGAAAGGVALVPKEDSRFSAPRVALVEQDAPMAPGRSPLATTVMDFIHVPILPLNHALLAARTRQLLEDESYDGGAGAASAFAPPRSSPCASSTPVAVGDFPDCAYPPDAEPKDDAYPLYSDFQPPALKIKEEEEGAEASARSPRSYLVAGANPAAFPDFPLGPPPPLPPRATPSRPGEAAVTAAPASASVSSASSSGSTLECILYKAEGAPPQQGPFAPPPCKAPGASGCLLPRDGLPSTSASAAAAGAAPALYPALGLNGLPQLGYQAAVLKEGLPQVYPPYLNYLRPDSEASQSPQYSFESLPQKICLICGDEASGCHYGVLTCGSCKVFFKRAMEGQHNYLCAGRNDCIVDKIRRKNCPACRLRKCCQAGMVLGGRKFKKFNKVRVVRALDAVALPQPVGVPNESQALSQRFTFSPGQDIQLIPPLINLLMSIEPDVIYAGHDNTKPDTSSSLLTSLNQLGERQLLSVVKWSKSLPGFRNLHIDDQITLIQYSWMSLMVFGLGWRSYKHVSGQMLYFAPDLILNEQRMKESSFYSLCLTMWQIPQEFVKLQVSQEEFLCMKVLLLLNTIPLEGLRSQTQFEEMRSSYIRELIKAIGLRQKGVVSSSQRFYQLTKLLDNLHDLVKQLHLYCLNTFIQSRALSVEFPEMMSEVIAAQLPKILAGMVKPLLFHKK
Sequence of Thyrotropin-releasing hormone receptor (Homo sapiens) (P34981 whole entry, looked up): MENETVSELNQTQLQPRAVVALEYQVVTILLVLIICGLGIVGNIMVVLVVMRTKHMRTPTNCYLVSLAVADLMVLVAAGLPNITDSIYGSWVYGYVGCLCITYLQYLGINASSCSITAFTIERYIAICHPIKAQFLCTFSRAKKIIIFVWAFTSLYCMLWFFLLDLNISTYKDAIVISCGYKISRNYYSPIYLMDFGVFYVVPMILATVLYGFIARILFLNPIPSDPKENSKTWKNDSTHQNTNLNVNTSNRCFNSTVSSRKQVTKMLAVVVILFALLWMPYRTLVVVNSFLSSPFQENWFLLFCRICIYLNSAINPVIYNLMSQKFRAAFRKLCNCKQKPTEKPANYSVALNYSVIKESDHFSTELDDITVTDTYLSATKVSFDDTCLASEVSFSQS

FC(F)(F)c1ccc(Cl)cc1
inactive: [1] | [2] | [3] | [4] | [5] | [6] | [7] | [8] | [9] | [10] | [11] | [12] | [13] | [14] | [15] | [16]

CC[N+](=O)[O-]
inactive: [1] | [2] | [3] | [4] | [5] | [7] | [8] | [9] | [10] | [11] | [12] | [13] | [14] | [17]

Cc1cccc(C)c1N
inactive: [1] | [3] | [4] | [5] | [6] | [7] | [8] | [9] | [10] | [11] | [12] | [13] | [14] | [18] | [15] | [16]

CC(C)(C)C(=O)CCl
inactive: [1] | [3] | [4] | [19] | [5] | [6] | [7] | [8] | [9] | [10] | [11] | [12] | [13] | [14] | [18] | [15] | [16]

CCSC(=O)N1CCCCCC1
inactive: [1] | [2] | [3] | [4] | [5] | [6] | [7] | [8] | [9] | [10] | [11] | [12] | [14] | [18] | [17]

CNC(=O)O/N=C/C(C)(C)S(C)(=O)=O
inactive: [1] | [2] | [3] | [4] | [19] | [5] | [6] | [9] | [10] | [11] | [12] | [13] | [14] | [20] | [18] | [15] | [16] | [17]

CC12CC1(C)C(=O)N(c1cc(Cl)cc(Cl)c1)C2=O (centres undefined)
inactive: [1] | [2] | [3] | [4] | [19] | [5] | [9] | [10] | [12] | [13] | [14] | [18] | [15] | [16]

Clc1cnc(Oc2ccc(Oc3ncc(Cl)cc3Cl)cc2)c(Cl)c1
inactive: [1] | [2] | [3] | [4] | [5] | [7] | [8] | [9] | [10] | [11] | [12] | [13] | [14] | [17]

O=C(O)C(Br)Br
inactive: [1] | [2] | [3] | [4] | [5] | [6] | [9] | [10] | [11] | [12] | [13] | [14] | [20] | [15] | [16]

— PubChem BioAssay (Tox21)
